Assay results taken from PubChem BioAssay (NCI).
About 83,000 compounds went through this panel and 20% of them were active in at least one assay; those are over-represented in the sample as a whole.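 Single-dose data. Exposure time 48 hours. Values below 10 considered active.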 Unmarked numbers belong to inactive results. The source made the active and inactive calls.

System: OVCAR-5 ovarian
Assay: NCI-60 one-dose screen, 48 h (100 = growth as untreated, 0 = no growth, -100 = all killed)
Settings: 10 µM unless noted
Experimental: Growth inhibition of the OVCAR-5 human tumor cell line is measured as a screen for anti-cancer activity. Cells are grown in 96 well plates and exposed to the test compound for 48 hours. Compounds are tested at a single concentration, which is 10^-5 M for most compounds. The reported endpoint is percent growth (GI% or GIPRCNT), where numbers from 0 - 100% represent growth inhibition, and numbers from -100% - 0 represent cell death. For example, a value of 40 represents 60% growth inhibition. A value of 0 means no net growth occurred over the course of the experiment. A value of -40 indicates 40% of cells at the beginning of the experiment died by the end of the experiment. A value of -100 means all cells are dead at the end of the experiment.
NCI-60 Human Tumor Cell Lines Screen was performed using the standard one-dose NCI protocol, which is described in more detail at https://dtp.cancer.gov/discovery_development/nci-60/default.htm.
Compounds with GIPRCNT values below 10 were considered active. Activity score was based on GIPRCNT using the following formula: […]
Score is 0 for GIPRCNT values of 100 or above, 50 for GIPRCNT values of 0, and 100 for GIPRCNT values of -100.

SMILES | growth
O=C1c2cc3c(cc2-c2c1c1ccc(Cl)cc1c(=O)n2C[C@H](O)[C@@H](O)[C@H](O)CO)OCO3 | -2.44% (active)
Nc1nc2c3ccncc3cc(-c3cccc(Cl)c3)c2c2cnccc12 | 61.2%
COc1c(N)c2c(c([N+](=O)[O-])c1OC)C(=O)OC2 | 115%
CCCC1CCCCN1C(=O)OCC(C)C (stereo not given) | 102%
O=[N+]([O-])c1ccc(N/N=C(\C(=N/Nc2ccc([N+](=O)[O-])cc2[N+](=O)[O-])c2ccccc2)c2ccccc2)c([N+](=O)[O-])c1 | 98.4%
Cc1ccc(/C=C(\C#N)c2cc3ccccc3n2C)cc1 | 38.7%
CC(C)=CCC[C@](C)(O)[C@H]1CC[C@]2(C)[C@@H]1CC[C@@H]1[C@@]3(C)C/C(=C/c4ccc(Br)cc4)C(=O)C(C)(C)[C@@H]3CC[C@]12C | 101%
CCCCCCCN(CCCCCCC)C(=N)c1ccnc2ccccc12 | 34.7%
CN1CCN(c2nc(-c3cccc4ccccc34)nc3sc4c(c23)CCCCCC4)CC1 | 90.2%
CC(=O)O[C@H]1CC[C@]2(C)[C@H]3C(=O)C=C4[C@@H]5C[C@](C)(C(=O)N6CCCNCC6)CC[C@]5(C)CC[C@@]4(C)[C@]3(C)CC[C@H]2C1(C)C | 8.24% (active)
C=C(C)[C@@H]1CC[C@]2(c3nnc(-c4ccncc4)o3)CC[C@]3(C)[C@H](CC[C@@H]4[C@@]5(C)CCC(=O)NC(C)(C)[C@@H]5CC[C@]43C)[C@@H]12 | 112%
O=C1OC(c2ccc(Cl)c(Cl)c2)=C/C1=C/c1cccc([N+](=O)[O-])c1 | 96.1%
COC(=O)C(Cc1ccccc1)n1cc(COc2nc(Cl)nc(Nc3ccc(Cl)cc3)n2)nn1 (stereo not given) | 116%
COC(=O)[C@]12CC[C@@H](C)[C@H](C)[C@@H]1C1=CC[C@@H]3[C@@]4(C)C[C@@H](O)OC[C@](C)(C=O)C4C(=O)C[C@@]3(C)[C@]1(C)CC2 (stereo not given in full) | -10.5% (active)
CCOc1ccc(NC(=O)c2ccccc2-c2ccccc2C(=O)O)cc1 | 98.6%
COc1ccc(-c2cc(/C=C/C(=O)c3ccc(N)cc3)[nH]n2)cc1 | 54.5%
Oc1ccc(CCC2CCCC(CCc3ccc(OCCF)cc3)N2)cc1 (stereo not given) | 89.4%
COc1cnc2c(c1)C(=O)c1c-2n(CCCN2CCN(CCO)CC2)c(=O)c2cc([N+](=O)[O-])ccc12 | 132%
CCCCC[C@H]1C/C=C2/C(=O)C(Cl)=C[C@@H]2C/C=C\CCCC(=O)O[C@@H](CCCCC)C/C=C2/C(=O)C(Cl)=C[C@@H]2C/C=C\CCCC(=O)O1 | -44.4% (active)
CCN(CC)CCCCCNc1cc(OC(=O)c2ccccc2)cc2cccnc12 | 121%

SMILES | growth
Cc1ccccc1-c1nc(C(Cl)Cl)nc2cc(-c3ccccc3)nn12 | 96.4%
COc1cc(C(=O)/C=C/c2cc(-c3ccc4c(c3)OCO4)n[nH]2)cc(OC)c1OC | 57.6%
CCCCN1CCCCn2c1nc1c2c(=O)n(C)c(=O)n1C | 117%
CCN(CC)C(=O)CCCCCn1c2ccccc2c2c3c(c4c5ccccc5[nH]c4c21)C(=O)N(O)C3=O | 104%
N#Cc1cnc2cc(OC[C@@H](O)CO)c(NC(=O)C3CCCC3)cc2c1Nc1ccc(OCc2cccc(F)c2)c(Cl)c1 | 86.1%
CCOc1ccc(NC(=O)c2ccoc2COc2ccccc2)cc1 | 103%
OCC(CO)(CCl)CCl | 98.1%
COc1cc2ncnc(Nc3ccc(OCc4cccc(F)c4)c(Cl)c3)c2cc1NC(=O)C1CCCC1 | 88.9%
Cc1ccc(-c2nn(Cc3cn(-c4cc(C)nc5ccccc45)nn3)c3ncnc(N)c23)cc1 | 57.9%
COc1ccc(/C(=C\c2ccc3c(c2)OCO3)C(=O)Nc2nc3ccccc3s2)cc1OC | 93.7%
Fc1ccc2nc(-c3cc(-c4ccc5c(c4)OCO5)n[nH]3)[nH]c2c1 | 84.3%
Cc1cc(N(CCCNc2ccnc3cc(Cl)ccc23)Cc2ccco2)nc(N2CCOCC2)n1 | 79%
COc1ccc2[nH]c(-c3ccc(Cl)cc3)cc(=O)c2c1 | 97.7%
c1ccc(CN2C(c3ccccc3)=Nc3ccccc3C2c2c[nH]c3ccccc23)cc1 (stereo not given) | 60.7%
C=C(C)[C@@H]1CC[C@]2(C(=O)O)CC[C@]3(C)[C@H](CC[C@@H]4[C@@]5(C)C/C(=C/c6cccc(I)c6)C(=O)C(C)(C)[C@@H]5CC[C@]43C)[C@@H]12 | 81.3%
Cc1ccc(Sc2sc(-c3ccccc3)nc2[P+](c2ccccc2)(c2ccccc2)c2ccccc2)cc1 | 25.4%
Cc1ccc2oc(=O)cc(-c3sc(N4CCCCC4)nc3-c3ccccc3)c2c1 | 102%
N#C/C(=C\c1ccc(-c2ccc(Cl)cc2)o1)c1nc(-c2ccco2)cs1 | 61.8%
COc1ccc(OC)c(-c2c(C#N)c(-c3ccco3)nc3c2c(-c2ccccc2)nn3-c2ccccc2)c1 | 95.5%
COC(=O)[C@]12CC[C@@H](C)[C@H](C)[C@@H]1C1=CC[C@@H]3[C@@]4(C)C(c5ncon5)=C[C@@](C)(CO)C4=CC[C@@]3(C)[C@]1(C)CC2 | -56.2% (active)
